Whole data set: some 33,000 sequences, median “E-score (-0.5 to 0.5)” near -0.054, cut for the highest 2% near 0.35. Only a selection was taken, and the highest values are over-represented in it overall.

This test has as its target T1, Stb5 (UniProt P38699).
T1 sequence: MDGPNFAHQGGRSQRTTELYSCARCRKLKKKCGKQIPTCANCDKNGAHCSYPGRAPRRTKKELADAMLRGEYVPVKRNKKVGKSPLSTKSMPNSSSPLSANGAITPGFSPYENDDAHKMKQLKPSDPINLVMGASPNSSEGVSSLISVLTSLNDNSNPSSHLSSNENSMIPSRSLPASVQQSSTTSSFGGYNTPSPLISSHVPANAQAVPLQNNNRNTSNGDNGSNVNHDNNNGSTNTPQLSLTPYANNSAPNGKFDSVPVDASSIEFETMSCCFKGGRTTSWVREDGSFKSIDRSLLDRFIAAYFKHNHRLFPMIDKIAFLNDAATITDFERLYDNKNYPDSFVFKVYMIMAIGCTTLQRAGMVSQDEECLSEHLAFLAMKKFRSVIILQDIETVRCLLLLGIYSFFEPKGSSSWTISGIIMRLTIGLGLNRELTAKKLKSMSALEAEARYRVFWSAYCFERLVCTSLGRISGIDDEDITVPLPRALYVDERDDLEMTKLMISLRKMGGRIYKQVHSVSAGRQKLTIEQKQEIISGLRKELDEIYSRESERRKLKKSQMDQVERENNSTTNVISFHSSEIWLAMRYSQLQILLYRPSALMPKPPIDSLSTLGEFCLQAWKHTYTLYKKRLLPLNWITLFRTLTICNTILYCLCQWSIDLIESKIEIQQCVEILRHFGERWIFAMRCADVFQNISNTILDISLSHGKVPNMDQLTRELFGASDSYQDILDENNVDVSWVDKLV
Briefly: PBM E-score (8-mer binding enrichment) (E-score (-0.5 to 0.5)); higher = stronger / more preferred TF binding. The note with it: protein concentration: 200 nM; construct: GST-full length. How it is done:
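Universal 'all 10-mer' protein binding microarrays (Agilent AMADID 015681) probed with GST-tagged S. cerevisiae TFs (full-length or DBD) made by in vitro transcription/translation (PURExpress), about 100-200 nM. Bound TF was detected with fluorescent anti-GST. Each ungapped 8-mer (which stands for itself and its reverse complement) is scored by the PBM enrichment score (E-score), a modified Wilcoxon-Mann-Whitney statistic from -0.5 to +0.5, computed with the Universal PBM Analysis Suite. Scale: above 0.35 generally sequence-specific binding.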
For GGTCTTAA, the “PBM E-score” value was determined as 0.355. Turning to AAGAACCG, the “PBM E-score” value is 0.262. For the sequence AAGGGGAA, the “PBM E-score” value was found to be -0.188. In the case of CCGGTGTA it was 0.366. In the case of AAACCGCC, the “PBM E-score” value was determined as 0.302. AAGTCCTG: the “PBM E-score” value is 0.0166.

For TCCCGACA, the “PBM E-score” value is 0.291. On to CATGCCCG, for which the “PBM E-score” value amounted to 0.122.

Consider CTATACCC, for which the “PBM E-score” value is 0.229. Consider AGAAAGAG, for which the “PBM E-score” value came to -0.102. For TAGCACTA, the “PBM E-score” value was -0.246. Consider ACTGCGGC, for which the “PBM E-score” value was 0.168. Take CCGTGTTC: the “PBM E-score” value is 0.137. For GACACCTC, the “PBM E-score” value was found to be -0.0935. In the case of AAGGACCA it was -0.0213; in that of ATTGGAGC, -0.193. As to AAACCAGG, the “PBM E-score” value is -0.00613. With GACCCCGC, the “PBM E-score” value was found to be 0.391. Consider CGGACACA, for which the “PBM E-score” value was determined as 0.356. AGCGGCAT: the “PBM E-score” value stood at 0.401. Consider CGGGCCTA, for which the “PBM E-score” value is 0.437. ACGCCGGC: the “PBM E-score” value turned out to be 0.389. On to ATAAAGCG, for which the “PBM E-score” value was 0.236. With GGAGTTTA the figure was 0.362. Regarding ACGCCGCT, the “PBM E-score” value was 0.383. In the case of ACGGTCAA, the “PBM E-score” value was 0.126. In the case of GGTATGTA it was 0.18. In the case of CCGTTACC it was 0.19; in that of ATTACCGC, 0.419. With TCCCCGAA, the “PBM E-score” value worked out at 0.266. With AGCGGGAG the figure was 0.0448. In the case of AGGAATTA it was -0.00087; in that of CACACATC, -0.15. On to GGCCCGCC, for which the “PBM E-score” value came out at 0.303. With ATAGCCGG the figure was 0.373; with CGACCGAC, 0.271; with ATGTTCCG, 0.249.

CGTCGGTA: the “PBM E-score” value was 0.357. Take AATATTAA: the “PBM E-score” value stood at 0.0579.

Turning to CTTACCCC, the “PBM E-score” value worked out at 0.222. As to CCCCGAGG, the “PBM E-score” value was 0.148.

On to CCATCGGG, for which the “PBM E-score” value was determined as 0.262.

Consider ATCGGCGA, for which the “PBM E-score” value stood at 0.272. With TCCCACAA, the “PBM E-score” value stood at 0.0012. In the case of AAATCCGT it was 0.281; in that of CACCGCGA, 0.37.

Take AACGGCGC: the “PBM E-score” value is 0.222. For AAGAAGTA, the “PBM E-score” value is -0.102.

As for ATGTCCCC, the “PBM E-score” value is 0.224. Take CTAACACC: the “PBM E-score” value was found to be 0.401. For the sequence GGCCGATA, the “PBM E-score” value was 0.266. Regarding AAGGCCTT, the “PBM E-score” value was -0.163. CGGTCCGC: the “PBM E-score” value was 0.298. As for GGCTTCTA, the “PBM E-score” value is -0.04. In the case of AAGCCGCC it was 0.245; in that of AGATCCAT, 0.0463. Consider ATGCCGAG, for which the “PBM E-score” value was 0.147. Regarding CGTCGGGC, the “PBM E-score” value amounted to 0.361. In the case of CGGTGACA it was 0.42; in that of GGGGGTAA, 0.248; in that of AGTCGGTA, 0.36. Consider ACCGGTGA, for which the “PBM E-score” value came to 0.319.

Turning to GACCGGGC, the “PBM E-score” value was 0.211. Regarding GGGAGGCA, the “PBM E-score” value amounted to 0.111. Turning to AGCTATCG, the “PBM E-score” value came to -0.103. With ATGAACGA the figure was -0.0854. For the sequence GCCCCGAC, the “PBM E-score” value was 0.371. CGACGGTC: the “PBM E-score” value worked out at 0.315. With ACCACCGA, the “PBM E-score” value came to 0.357. Take GACCGCTA: the “PBM E-score” value was found to be 0.359. Take AATCTCCG: the “PBM E-score” value came to 0.423.

Consider GGCCGGAC, for which the “PBM E-score” value was 0.331. In the case of CTTCGCCA it was 0.0018; in that of AGGTATCC, -0.211; in that of AGTCAAGC, -0.3. For CAAAGTGG, the “PBM E-score” value is -0.254.

As for TCGATCGA, the “PBM E-score” value was -0.148. With GAAGGTCA, the “PBM E-score” value worked out at -0.15.

CTGGTTAA: the “PBM E-score” value was -0.102.

On to CCGATGCG, for which the “PBM E-score” value was 0.339. In the case of AAGCGTGC it was -0.171.

On to AAACTCCG, for which the “PBM E-score” value worked out at 0.463.

Regarding GGTATTAA, the “PBM E-score” value came to 0.404. For AACCCCTT, the “PBM E-score” value amounted to 0.0178. Take CTTTTATC: the “PBM E-score” value came out at 0.161. As to CGGAGTGC, the “PBM E-score” value is 0.198.

The record behind these values is the supplement of paper PMC3334620.
